Holding throughout (test): qHTS profiling for inhibitors of Plasmodium falciparum proliferation (AID 504749); also: nearly all actives have a fitted effect of over 60% in size
What all share (conditions): P. falciparum in erythrocytes, SYBR Green DNA, 72 h; series mostly up to 28.7 µM
On the technique in general: In qHTS, concentration-response curves come from the screen itself.

In one experiment the test system is ATS189. The procedure, abridged: (§1)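 Quantitative HTS: compounds pinned into medium, infected erythrocytes added (0.3% parasitemia, 2.5% hematocrit), 72 h culture at 37 C under 5% CO2. Saponin/Triton lysis with SYBR Green I, overnight RT, then fluorescence read.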
Another experiment deals with ATS95. An outline of the steps: as §1
The test system of a further experiment is C2A. An outline of the steps: as §1
Another experiment relates to CP192. An outline of the steps: as §1
A further experiment concerns CP194. The procedure, abridged:
as §1

Another experiment concerns CP201. An outline of the steps: as §1
A further experiment has as its system CP211. The procedure, abridged:
as §1

For another experiment, the system named is CP215. An outline of the steps:
as §1

Another experiment concerns CP185. The procedure, abridged: as §1
The test system of another experiment is CP191. The procedure, abridged: as §1

Results filed as inconclusive are left out. Active and inactive are the calls of the source. Calls follow the shape of the dose curve; as a rule, active = well fitted inhibition curve with a large enough effect; inconclusive = small, poorly fitted or top-dose-only effect; inactive = flat fitted curve, though single readings scatter.
Potency is read from the fitted curve at half-maximal effect.

As to `COc1c(C)c2c(c(O)c1CC=C(C)CCC(=O)OCCN1CCOCC1)C(=O)OC2`, the Potency in the experiment with ATS189 was 7.94 µM (active); in the experiment with ATS95, 7.94 µM (active); in the experiment with C2A, 11.2 µM (active); in the experiment with CP192, 8.49 µM (active); in the experiment on CP194 it was 6.75 µM (active); with CP201, 13.5 µM (active). Moreover, the Potency in the experiment on CP211 and with CP215 was 6.01 µM (active) throughout.

In the case of `CN1CC(=O)N2C(Cc3c([nH]c4ccccc34)[C@H]2c2ccc3c(c2)OCO3)C1=O` (stereo partly drawn), the Potency result in the experiment with ATS189, in the experiment with ATS95, with C2A, in the experiment with CP192, in the experiment on CP194 and in the experiment on CP201 was “inactive” in each case. Further, the Potency result in the experiment on CP211 and in the experiment with CP215 was “inactive” in each case. The call in the experiment with CP185 and in the experiment with CP191 was inactive.

Turning to `O=C(O)c1nc(=O)[nH]c(=O)[nH]1`, the Potency result in the experiment on ATS189, in the experiment with ATS95, in the experiment on C2A, in the experiment on CP192, with CP194 and in the experiment with CP201 was “inactive” each time. Also, in the experiment on CP211, the Potency result is “inactive”. In addition, the call in the experiment with CP185 and in the experiment on CP191 was inactive.

Regarding `CS(=O)(=O)c1ccc(C2=C(c3ccccc3)C(=O)OC2)cc1`, the Potency result in the experiment with ATS189, in the experiment on ATS95, with C2A, with CP194, with CP201 and in the experiment with CP211 was “inactive” throughout. Moreover, the compound was called inactive in the experiment with CP185 and with CP191.

With `O=C1C(CCC(O)c2ccc(F)cc2)C(c2ccc(O)cc2)N1c1ccc(F)cc1` (stereo not drawn), the Potency entry with ATS189, in the experiment with ATS95, with C2A, in the experiment with CP192, with CP194 and in the experiment on CP201 was “inactive” in each case. The Potency result in the experiment with CP211 and with CP215 was “inactive” throughout. In addition, the outcome in the experiment on CP185 and in the experiment with CP191 was inactive.

With `COc1cc2c(cc1OC)CC(=O)N(CCCN(C)C[C@H]1Cc3cc(OC)c(OC)cc31)CC2`, the Potency result in the experiment with ATS189, in the experiment on ATS95, with C2A, with CP192, in the experiment on CP194 and in the experiment with CP201 was “inactive” in each case. The Potency result in the experiment on CP211 and in the experiment on CP215 was “inactive” throughout. For the same compound, the compound was classed as inactive with CP185 and with CP191.

In the case of `CC(C)CN(C[C@@H](O)[C@H](Cc1ccccc1)NC(=O)O[C@H]1CO[C@H]2OCC[C@H]21)S(=O)(=O)c1ccc(N)cc1`, the Potency entry in the experiment on ATS189, with ATS95, in the experiment on C2A, in the experiment on CP192, in the experiment with CP194 and with CP201 was “inactive” in each case. In addition, the Potency entry in the experiment with CP211 and in the experiment with CP215 was “inactive” in each case. The compound was classed as inactive with CP185 and with CP191.

In the case of `Cc1cc2nc3c(=O)[nH]c(=O)nc-3n(CC(O)C(O)C(O)CO)c2cc1C` (stereo not drawn), the Potency entry in the experiment on ATS189, in the experiment on ATS95, in the experiment on C2A, in the experiment on CP192, with CP194 and with CP201 was “inactive” throughout. The Potency entry with CP211 and in the experiment with CP215 was “inactive” each time. Further, the result in the experiment on CP185 was inactive.

Consider `N#CC(c1ccc(Cl)cc1)c1c(Cl)cc(-n2ncc(=O)[nH]c2=O)cc1Cl` (stereo not drawn), for which the Potency result in the experiment on ATS189, in the experiment with ATS95, with C2A, in the experiment with CP192, in the experiment on CP194 and with CP201 was “inactive” each time. Also, the Potency entry in the experiment on CP211 and in the experiment with CP215 was “inactive” each time. Besides, the outcome with CP185 and in the experiment with CP191 was inactive.

In the case of `CN1CCN2c3ncccc3Cc3ccccc3C2C1` (stereo not drawn), the Potency result with ATS189, with C2A, with CP201 and in the experiment on CP215 was “inactive” each time. Further, the compound was classed as inactive in the experiment with CP185 and in the experiment on CP191.

Regarding `Clc1ccc(COC(Cn2ccnc2)c2ccc(Cl)cc2Cl)c(Cl)c1` (stereo not drawn), the Potency in the experiment with ATS95 is 3.98 µM (active); with CP215 it was 5.73 µM (active).

In the case of `C=C1c2cccc(O)c2C(O)=C2C(=O)[C@@]3(O)C(O)=C(C(N)=O)C(=O)[C@@H](N(C)C)[C@@H]3[C@@H](O)[C@H]12`, the Potency entry in the experiment on ATS189, in the experiment with ATS95, with C2A, in the experiment on CP192, in the experiment on CP194 and in the experiment on CP201 was “inactive” in each case. In addition, the Potency result in the experiment with CP211 and with CP215 was “inactive” throughout. Moreover, the result in the experiment on CP185 and with CP191 was inactive.

In the case of `COc1ccnc(CS(=O)c2nc3ccc(OC(F)F)cc3[nH]2)c1OC` (stereo not drawn), the Potency entry in the experiment on ATS189, in the experiment on ATS95, in the experiment with C2A, in the experiment on CP192, with CP194 and with CP201 was “inactive” in each case. The Potency entry in the experiment on CP211 and in the experiment with CP215 was “inactive” in each case. The result with CP185 and in the experiment on CP191 was inactive.

Take `NS(=O)(=O)c1cc(Cl)c(Cl)c(S(N)(=O)=O)c1`: the Potency result in the experiment on ATS189, with ATS95, in the experiment with C2A, with CP192, with CP194 and in the experiment with CP201 was “inactive” in each case. The Potency entry with CP211 and in the experiment on CP215 was “inactive” in each case. For the same compound, the compound was classed as inactive in the experiment with CP185 and with CP191.

Turning to `N#Cc1c(N(CC(=O)O)CC(=O)O)sc(C(=O)O)c1CC(=O)O`, the Potency entry in the experiment with ATS189, with ATS95, in the experiment with C2A, in the experiment on CP192, with CP194 and in the experiment with CP201 was “inactive” each time. Also, the Potency result with CP211 and in the experiment with CP215 was “inactive” throughout. For the same compound, the outcome in the experiment on CP185 and with CP191 was inactive.

Take `Fc1ccc(C(c2ccc(F)cc2)N2CCN(CC=Cc3ccccc3)CC2)cc1`: the Potency result in the experiment with CP192 was “inactive”.

The record behind these values is PubChem BioAssay (NCATS).
